In PubChem BioAssay (NCATS):
Where “and” joins values, the source holds several entries; their conditions need not be identical. Identical values can stand only once. Inconclusive results are not listed. Where a call stands in place of a potency, no number is given. Calls of active or inactive are those of the source. The call rests on the fitted dose curve; in most records, active means well fitted curve in the direction sought with a large enough effect; inconclusive means small, poorly fitted or top-dose-only effect, or another doubt; inactive means no such curve, though single readings can be large; an effect the other way counts as inactive or inconclusive.

Test: Quantitative highthroughput screen to assess conditional lethalithy of P12 Ichikawa cells grown in Human Plasma-Like Medium with dialyzed fetal bovine serum (HPLM+ds) (AID 1963879); further: nearly all actives have a fitted effect of over 35% in size
Details: ATP luminescence, 48 h; Potency: viability; series mostly up to 45.8 µM
How it was run: (§1)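 Each medium arm—HPLM with 10% dialyzed FBS, or RPMI1640 with 5 mM glucose and 10% untreated or dialyzed FBS—was screened against an 11-point, 3-fold compound titration for 48 h at 37 °C, with CellTiter-Glo luminescence as endpoint.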
Potency means the concentration at half of the fitted maximal effect.

Row | Structure (SMILES) | Potency
1 | Nc1ccn(C2CO[C@H](CO)O2)c(=O)n1 (stereo partly specified) | inactive
2 | CC1(C)NC(=O)N(c2ccc([N+](=O)[O-])c(C(F)(F)F)c2)C1=O | inactive
3 | C[C@@H]1CCO[C@H]2Cn3cc(C(=O)NCc4ccc(F)cc4F)c(=O)c(O)c3C(=O)N12 | inactive
4 | CCCCc1nc2cc(C=CC(=O)NO)ccc2n1CCN(CC)CC | 2640 nM (active)
5 | COc1ccc([C@@H]2CC(=O)c3c(O)cc(O[C@@H]4O[C@H](CO[C@@H]5O[C@@H](C)[C@H](O)[C@@H](O)[C@@H]5O)[C@@H](O)[C@H](O)[C@@H]4O)cc3O2)cc1O | inactive
6 | CCNC(=O)Nc1ccc(Oc2ncnc(N)c2C=NOC)cc1Cl | inactive
7 | NNc1nncc2ccccc12 | inactive
8 | CSc1cccc(Nc2ncc3cc(-c4c(Cl)cccc4Cl)c(=O)n(C)c3n2)c1 | inactive

Test: Quantitative highthroughput screen to assess conditional lethalithy of P12 Ichikawa cells grown in RPMI1640 with dialyzed fetal bovine serum (RPMI+ds) (AID 1963880); further: nearly all actives have a fitted effect of over 35% in size
Details: ATP luminescence, 48 h; Potency: P12-Ichikawa viability; series mostly up to 45.8 µM
How it was run: as §1

Row | Structure (SMILES) | Potency
9 | Nc1ccn(C2CO[C@H](CO)O2)c(=O)n1 (stereo partly specified) | inactive
10 | CC1(C)NC(=O)N(c2ccc([N+](=O)[O-])c(C(F)(F)F)c2)C1=O | inactive
11 | C[C@@H]1CCO[C@H]2Cn3cc(C(=O)NCc4ccc(F)cc4F)c(=O)c(O)c3C(=O)N12 | inactive
12 | CCCCc1nc2cc(C=CC(=O)NO)ccc2n1CCN(CC)CC | 2960 nM (active)
13 | COc1ccc([C@@H]2CC(=O)c3c(O)cc(O[C@@H]4O[C@H](CO[C@@H]5O[C@@H](C)[C@H](O)[C@@H](O)[C@@H]5O)[C@@H](O)[C@H](O)[C@@H]4O)cc3O2)cc1O | inactive
14 | CCNC(=O)Nc1ccc(Oc2ncnc(N)c2C=NOC)cc1Cl | inactive
15 | NNc1nncc2ccccc12 | inactive
16 | CSc1cccc(Nc2ncc3cc(-c4c(Cl)cccc4Cl)c(=O)n(C)c3n2)c1 | inactive

Test: Quantitative highthroughput screen to assess conditional lethalithy of P12 Ichikawa cells grown in RPMI1640 with untreated serum (RPMI+s) (AID 1963881); further: nearly all actives have a fitted effect of over 35% in size
Details: ATP luminescence, 48 h; Potency: viability; series mostly up to 45.8 µM
How it was run: as §1

Row | Structure (SMILES) | Potency
17 | Nc1ccn(C2CO[C@H](CO)O2)c(=O)n1 (stereo partly specified) | inactive
18 | CC1(C)NC(=O)N(c2ccc([N+](=O)[O-])c(C(F)(F)F)c2)C1=O | inactive
19 | C[C@@H]1CCO[C@H]2Cn3cc(C(=O)NCc4ccc(F)cc4F)c(=O)c(O)c3C(=O)N12 | inactive
20 | CCCCc1nc2cc(C=CC(=O)NO)ccc2n1CCN(CC)CC | 2960 nM (active)
21 | COc1ccc([C@@H]2CC(=O)c3c(O)cc(O[C@@H]4O[C@H](CO[C@@H]5O[C@@H](C)[C@H](O)[C@@H](O)[C@@H]5O)[C@@H](O)[C@H](O)[C@@H]4O)cc3O2)cc1O | inactive
22 | CCNC(=O)Nc1ccc(Oc2ncnc(N)c2C=NOC)cc1Cl | inactive
23 | NNc1nncc2ccccc12 | inactive
24 | CSc1cccc(Nc2ncc3cc(-c4c(Cl)cccc4Cl)c(=O)n(C)c3n2)c1 | inactive

Test: Quantitative highthroughput screen to assess conditional lethalithy of SEM cells grown in Human Plasma-Like Medium with dialyzed fetal bovine serum (HPLM+ds) (AID 1963882); further: nearly all actives have a fitted effect of over 35% in size
Details: SEM B-ALL cells in HPLM+ds, CellTiter-Glo viability, 48 h; series mostly up to 45.8 µM
How it was run: as §1

Row | Structure (SMILES) | Potency
25 | CC1(C)NC(=O)N(c2ccc([N+](=O)[O-])c(C(F)(F)F)c2)C1=O | inactive
26 | C[C@@H]1CCO[C@H]2Cn3cc(C(=O)NCc4ccc(F)cc4F)c(=O)c(O)c3C(=O)N12 | inactive
27 | CCCCc1nc2cc(C=CC(=O)NO)ccc2n1CCN(CC)CC | 1870 nM (active)
28 | COc1ccc([C@@H]2CC(=O)c3c(O)cc(O[C@@H]4O[C@H](CO[C@@H]5O[C@@H](C)[C@H](O)[C@@H](O)[C@@H]5O)[C@@H](O)[C@H](O)[C@@H]4O)cc3O2)cc1O | inactive
29 | CCNC(=O)Nc1ccc(Oc2ncnc(N)c2C=NOC)cc1Cl | 1050 nM (active)
30 | NNc1nncc2ccccc12 | inactive

Test: Quantitative highthroughput screen to assess conditional lethalithy of SEM cells grown in RPMI1640 with unreated serum (RPMI+s) (AID 1963883); further: nearly all actives have a fitted effect of over 35% in size
Details: SEM B-ALL cells, CellTiter-Glo viability, 48 h; series mostly up to 45.8 µM
How it was run: as §1

Row | Structure (SMILES) | Potency
31 | Nc1ccn(C2CO[C@H](CO)O2)c(=O)n1 (stereo partly specified) | inactive
32 | CC1(C)NC(=O)N(c2ccc([N+](=O)[O-])c(C(F)(F)F)c2)C1=O | inactive
33 | C[C@@H]1CCO[C@H]2Cn3cc(C(=O)NCc4ccc(F)cc4F)c(=O)c(O)c3C(=O)N12 | inactive
34 | CCCCc1nc2cc(C=CC(=O)NO)ccc2n1CCN(CC)CC | 2090 nM (active)
35 | COc1ccc([C@@H]2CC(=O)c3c(O)cc(O[C@@H]4O[C@H](CO[C@@H]5O[C@@H](C)[C@H](O)[C@@H](O)[C@@H]5O)[C@@H](O)[C@H](O)[C@@H]4O)cc3O2)cc1O | inactive

Test: Quantitative highthroughput screen to assess conditional lethalithy of SEM cells grown in RPMI1640 with dialyzed fetal bovine serum (RPMI+ds) (AID 1963884); further: nearly all actives have a fitted effect of over 35% in size
Details: SEM B-ALL cells, RPMI+dialyzed FBS, CellTiter-Glo viability, 48 h; series mostly up to 45.8 µM
How it was run: as §1

Row | Structure (SMILES) | Potency
36 | Nc1ccn(C2CO[C@H](CO)O2)c(=O)n1 (stereo partly specified) | inactive
37 | CC1(C)NC(=O)N(c2ccc([N+](=O)[O-])c(C(F)(F)F)c2)C1=O | inactive
38 | C[C@@H]1CCO[C@H]2Cn3cc(C(=O)NCc4ccc(F)cc4F)c(=O)c(O)c3C(=O)N12 | inactive
39 | CCCCc1nc2cc(C=CC(=O)NO)ccc2n1CCN(CC)CC | 2090 nM (active)
40 | COc1ccc([C@@H]2CC(=O)c3c(O)cc(O[C@@H]4O[C@H](CO[C@@H]5O[C@@H](C)[C@H](O)[C@@H](O)[C@@H]5O)[C@@H](O)[C@H](O)[C@@H]4O)cc3O2)cc1O | inactive
41 | CCNC(=O)Nc1ccc(Oc2ncnc(N)c2C=NOC)cc1Cl | 935 nM (active)

Test: Cellular viability qHTS for adrenocortical cancer (ACC) cell line SW-13 (AID 1963989); further: nearly all actives have a fitted effect of over 65% in size;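 on activity (max response): cells grown in serum-free medium with ITS supplement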
Details: SW-13 ACC cells viability, CellTiter-Glo, 48 h; activity (max response): hits give low values
How it was run: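 SW-13 cells in ITS-supplemented serum-free DMEM were plated overnight, then exposed for 48 h at 37C to compound titrations (up to 46 uM final). Viability was read by CellTiter-Glo luminescence; four-parameter logistic fits gave IC50 and efficacy.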

Row | Structure (SMILES) | activity (max response) | Potency
42 | COc1ccc(CCC(C)=O)cc1 | -3.66% (inactive) | 
43 | CC(=O)O[C@H]1C[C@@H]2CC[C@@H]3[C@H](CC[C@@]4(C)[C@H]3C[C@H]([N+]3(C)CCCCC3)[C@@H]4OC(C)=O)[C@@]2(C)C[C@@H]1N1CCCCC1 | 0.69% (inactive) | 
44 | Cc1ccc(Cl)c(OCC(O)CNC(C)(C)C)c1 (stereo unspecified) | 1.06% (inactive) | 
45 | CNC(=O)Oc1ccc2c(c1)[C@]1(C)CCN(C)[C@@H]1N2C | 16.2% (inactive) | 
46 | CCCCOCCOC(=O)c1cccnc1 | -1.25% (inactive) | 
47 | CC[C@@H](CO)NCCN[C@@H](CC)CO | 14% (inactive) | 
48 | COC(=O)c1nc(Cl)c(Cl)nc1N |  | 8200 nM (active)
49 | O=C(NCN1CCOCC1)c1cnccn1 | -5.4% (inactive) | 
50 | CC1(C)NC(=O)N(c2ccc([N+](=O)[O-])c(C(F)(F)F)c2)C1=O | -3.44% (inactive) and -9.93% (inactive) | 
51 | CCCCCCCC(=O)[O-].CCCCCCCC(=O)[O-].[Zn+2] | 2.96% (inactive) | 
52 | C[C@@H](N)C(=O)O | 1.67% (inactive) | 
53 | CC(C)NNC(=O)c1ccncc1 | 1.43% (inactive) | 
54 | NS(=O)(=O)c1ccc(N2CCCCS2(=O)=O)cc1 | 16.4% (inactive) | 
55 | CCn1cc(C(=O)O)c(=O)c2cnc(N3CCCC3)nc21 | -7.72% (inactive) | 
56 | CCCCCCCC/C=C\CCCCCCCCN | 7.78% (inactive) | 
57 | NNc1nncc2ccccc12 | 12.3% (inactive) and -11.3% (inactive) | 
58 | C=C(C)C(=O)OCC(O)CO (stereo unspecified) | -4.84% (inactive) | 
59 | NC1CCN(c2cccc(Cl)n2)CC1 | 2.41% (inactive) | 
60 | NC(=O)CCCCC1CCSS1 (stereo unspecified) | 9.98% (inactive) | 
61 | c1ccc2c(CC3=NCCN3)cccc2c1 | 1.1% (inactive) | 
